# Rows were chosen to be rich in hits. Some 11% of all compounds tested hit in one or more screens of this group.
# 3T3 cytotox: Cytotoxic Profiling in NIH 3T3 Cell Line of Diverse Libraries Using Quantitative High-Throughput Screening | Potency, µM (series often up to 96.7 µM), for the others: top-dose activity change, negative = cytotoxicity, usual class: inhibitors | NIH 3T3 viability, CellTiter-Glo ATP luminescence, 48-72 h | actives 4.3% (n = 94,000); note: nearly all actives have a fitted effect of over 55% in size
#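 Cells were seeded at 400 per well, treated with pin-transferred compound, and kept 48 or 72 hr at 37 °C before CellTiter-Glo addition and luminescence imaging of cellular ATP.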
# HEK293 tox: Cytotoxic Profiling in HEK 293 Cell Line of Diverse Libraries Using Quantitative High-Throughput Screening; actives 6.6% (n = 94,000); Potency, µM (series often up to 115 µM), for the others: at the highest dose activity change, negative = cytotoxicity, actives largely listed as inhibitors; HEK 293 viability, ATP luminescence (CellTiter-Glo), 48-72 h; note: nearly all actives have a fitted effect of over 60% in size
#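 Viability of HEK 293 cells, plated at 250 cells/well, was judged by cellular ATP after compound treatment for 48 or 72 hr. Luminescence was imaged 10 min after CellTiter-Glo addition at room temperature.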
# Luciferase inh: Firefly luciferase inhibition profiling of diverse chemical library using quantitative high-throughput screening | actives 2.5% (n = 76,000) | purified P. pyralis luciferase, luminescence, biochemical | AID 1347043, 2019 | Luciferin 4-monooxygenase (Photinus pyralis), P08659 | Potency, µM (top dose mostly 115 µM), actives largely listed as inhibitors; note: nearly all actives have a fitted effect of over 65% in size
#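 Luminescence read by CCD imager after adding enzyme (10nM final) to wells holding compound, titrated in qHTS. Substrates 10uM each D-luciferin and ATP; buffer 50mM Tris acetate pH 7.5, 10mM Mg acetate, Tween-20, BSA.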
# hNpr1 antagonist: Natriuretic polypeptide receptor (hNpr1) antagonism - Primary qHTS | Atrial natriuretic peptide receptor 1 (Homo sapiens), P16066 | HEK293 hNpr1 GloSensor cGMP, ANP-stimulated luminescence | Potency, µM (top dose mostly 46.3 µM), for inactives: top-dose activity change, negative = inhibition, hits mostly inhibitors | actives 1.6% (n = 76,000) | AID 1347048, 2019; calls by dose curve; note: nearly all actives have a fitted effect of over 60% in size
# Target sequence (P16066 whole entry, looked up): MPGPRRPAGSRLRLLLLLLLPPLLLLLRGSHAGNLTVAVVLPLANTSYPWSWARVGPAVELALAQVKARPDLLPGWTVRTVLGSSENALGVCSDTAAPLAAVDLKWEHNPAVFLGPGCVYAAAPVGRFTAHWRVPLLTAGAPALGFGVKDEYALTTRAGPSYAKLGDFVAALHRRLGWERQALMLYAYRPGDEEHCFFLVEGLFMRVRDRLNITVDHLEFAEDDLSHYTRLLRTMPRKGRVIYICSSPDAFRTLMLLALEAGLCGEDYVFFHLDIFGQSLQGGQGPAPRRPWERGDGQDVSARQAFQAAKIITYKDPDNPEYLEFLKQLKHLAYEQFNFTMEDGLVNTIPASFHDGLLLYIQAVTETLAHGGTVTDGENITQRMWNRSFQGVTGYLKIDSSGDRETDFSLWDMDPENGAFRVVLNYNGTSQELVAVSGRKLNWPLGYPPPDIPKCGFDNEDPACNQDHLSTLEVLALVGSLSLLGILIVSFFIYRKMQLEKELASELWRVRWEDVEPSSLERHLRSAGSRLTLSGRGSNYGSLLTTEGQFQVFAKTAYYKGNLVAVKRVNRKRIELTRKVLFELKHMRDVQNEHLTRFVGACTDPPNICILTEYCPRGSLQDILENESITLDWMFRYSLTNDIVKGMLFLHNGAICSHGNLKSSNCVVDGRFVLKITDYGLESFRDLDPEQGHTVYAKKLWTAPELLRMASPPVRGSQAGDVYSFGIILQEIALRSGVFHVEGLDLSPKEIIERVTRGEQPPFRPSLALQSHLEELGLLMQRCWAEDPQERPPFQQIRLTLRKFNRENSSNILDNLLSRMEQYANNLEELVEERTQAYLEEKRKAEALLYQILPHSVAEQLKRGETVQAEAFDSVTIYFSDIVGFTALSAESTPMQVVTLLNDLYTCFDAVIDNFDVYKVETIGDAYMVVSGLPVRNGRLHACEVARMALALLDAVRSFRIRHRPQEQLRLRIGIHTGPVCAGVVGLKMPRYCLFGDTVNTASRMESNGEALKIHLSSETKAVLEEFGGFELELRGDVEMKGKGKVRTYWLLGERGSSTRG
#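 Compound pre-incubated 30 min at room temperature on GloSensor-loaded HEK293 cells stably carrying hNpr1 and the pGS-40F cGMP biosensor. Stimulation uses hNppA at 0.1 nM final; luminescence is taken at baseline and 20 min post-agonist.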
# Numbers without * were called inactive; i = inactive; ? = inconclusive; nt = no result shown; ! = not confirmed by another sample; [ ] = remark or other dose. Unless noted, calls come from the whole dose curve; as a rule, active = well fitted curve in the direction sought with a large enough effect; inconclusive = small, poorly fitted or top-dose-only effect, or another doubt; inactive = no such curve, though single readings can be large; an effect the other way counts as inactive or inconclusive. % is set by controls: 0 for no effect and ±100 for the full control effect; potency is the fitted concentration of half-maximal effect.
SMILES,3T3 cytotox,HEK293 tox,Luciferase inh,hNpr1 antagonist
CC(C)N1C[C@H](O)C[C@H]1c1nnc2n1CCN(C(=O)COc1ccc(F)cc1)C2,?,-19%,i,-5%
CCc1cn[nH]c1C1CCCN(C(=O)c2oc3cc(C)ccc3c2C)C1 (stereo not given),45µM*,?,i,-3%
CCN1c2cc(C(=O)Nc3ccc(Cl)c(F)c3)ccc2C(=O)N2CCCCC21 (stereo not given),?,35µM*,i,-14%
CCc1csc(CNc2cc(C3CC(O)C3)nc(N)n2)n1 (stereo not given),?,?,i,-23%
COc1cccc(-c2ccc(CN3CCCC3C(=O)NCc3ccccc3)cc2)c1 (stereo not given),40µM*,40µM*,nt,nt
COc1cccc(CN2CC(O)CN(S(=O)(=O)c3ccc(F)cc3)CC2=O)c1OC (stereo not given),?,-19%,nt,nt
CSc1ccc(-c2cccc(C(=O)NCC(=O)NCc3ccc(F)cc3)c2)cc1,?,16µM*,nt,nt
O=C(NCc1ccc2c(c1)OCO2)c1nc(-c2ccc(Cl)cc2Cl)c2ccccn12,?,32µM*,i,4%
COc1ccc(NC(=O)C2CN(C3CCCCC3)C(=O)N2)cc1OC (stereo not given),-30%,-7%,nt,nt
O=C(NCc1ccccc1F)c1nc2sccn2c1-c1cccnc1,?,i,nt,nt
CCOc1ccc(CC(=O)N2CCC(Cc3nc(C(C)C)no3)CC2)cc1,-28%,?,i,-15%
Cc1cc(C)cc(-c2ccc(CN3CCCC(NC(=O)C4CC4)C3)cc2)c1 (stereo not given),-15%,-18%,nt,nt
Cc1noc(C)c1-c1cc2c(cc(C)n2C)c(N2CCN(c3ccccn3)CC2)n1,45µM*,63µM*,i,3%[70.6 µM]
Cc1nn(C)c(C)c1CN(Cc1cnc(N2CCCCC2)nc1)C1CC1,?,25µM*,?,13µM*
COc1ccc(-c2cc(C[C@H]3CNCC[C@H]3CC(=O)NCc3ccc4c(c3)OCO4)no2)cc1,79µM*,?,i,-16%
CN(Cc1cccc(CCN)c1)Cc1cnn(-c2ccc(F)cc2)c1,45µM*,?,i,1%
Cc1oc(-c2ccc(OC(C)C)cc2)nc1Cn1ccn2nc3c(c2c1=O)CCCC3,?,8.9µM*,i,2%
Cc1noc(C2CC3(CCN(C(=O)CC(C)C)CC3)CN2C)n1 (stereo not given),5%,-4%,nt,nt
CCOCCNC(=O)c1cc(-c2ccccc2F)nc2c1cnn2C,?,-14%[172 µM],nt,nt
Cc1cc(Cl)ccc1-c1ccccc1C=O,112µM*,?,nt,nt
COc1ccc(C(=O)N2CCCC2C(=O)N2CCC(N3CCCC3=O)CC2)cc1 (stereo not given),2%,i,nt,nt
COCCN1C(=O)[C@@H]2C[C@@H](CN2Cc2ccc(OC(F)(F)F)cc2)Oc2ccccc21,?,?,i,10%
O=C1NC2(CCCN(C(=O)c3ccc4c(c3)OCO4)C2)COc2ccccc21 (stereo not given),?,40µM*,i,-27%
Cc1ccccc1C(=O)N1CCC(C(=O)N2CCC(c3nc4ncccc4[nH]3)CC2)CC1,-2%,i,nt,nt
O=C(NC1CCN(c2cc(-c3ccccc3)[nH]n2)CC1)c1ccccc1,?,?,i,-25%
SMILES,3T3 cytotox,HEK293 tox,Luciferase inh,hNpr1 antagonist
Cn1ncc2c(C(=O)Nc3ccccc3F)cc(-c3cccc(C(F)(F)F)c3)nc21,?,-19%,nt,nt
Cc1ccc(-c2cc(-c3ccncc3)c3cncn3c2)cn1,?,?,i,0%[70.6 µM]
Cc1cc(Cl)ccc1NC(=O)c1cnc(-c2ccccc2)nc1-c1ccncc1,20µM*,45µM*,i,?
C=CCNC(=O)[C@@H]1Cc2cn(Cc3c(C)noc3C)c3cccc(c23)[C@H](CC(C)C)N1,112µM*,100µM*,i,0%[70.6 µM]
CCCCNC(=O)c1ccc2c(c1)n(Cc1ccc(F)cc1)c(=O)c1ccnn12,?,?,i,-13%
COc1ccc(CN2CCN(c3ncnc4c3CCC4)CC2CCO)c(C)c1C (stereo not given),?,10µM*,i,-25%
CCN1CCN(CC(=O)NCc2ccc3[nH]c(-c4ccc(F)cc4)c(C)c3c2)CC1,22µM*,18µM*,?,0%
COc1ccc(Cc2nnc3ccc(C(=O)NCCc4ccc(Cl)cc4)cn23)cc1,?,89µM*,nt,nt
CCOc1cccc(CN2CCCC23Cc2ccccc2CNC3=O)c1 (stereo not given),?,79µM*!,nt,nt
Cc1ccc([S+](=O)([O-])N2CCC(N3C(=O)c4c(c(C)nn4-c4ccccc4)C3C)C2)cc1 (stereo not given),-27%,?,nt,nt
CN1CCOc2c(C(=O)NCc3cccnc3)cc(-c3ccccc3F)cc21,?,100µM*,i,3%[70.6 µM]
CCn1ncc(NC(=O)Cn2ncc3cc(-c4cc(F)ccc4F)ccc32)n1,?,-63%,i,?
CC(=O)N(C1CC1)C1CCOC2(CCN(C(=O)CCCc3ccccc3)CC2)C1 (stereo not given),-21%,?,28µM*,2%
Cc1ccccc1CCC1CCCN(C(=O)C2(C)CC2)C1 (stereo not given),?,22µM*,?,-7%
O=C(NC1CCCCCC1)c1cc(-c2ccc(Cl)cc2Cl)c2nncn2n1,?,40µM*,nt,nt
CC(C)n1cc(CN(C)C(=O)c2cc(COc3ccccc3)on2)cn1,?,?,?,0%
COc1cccc(-c2cc(C3CCN(C(=O)Nc4ccc(OC)cc4OC)CC3)[nH]n2)c1,?,?,i,-4%
COc1ccc(OC)c(CN2CC(Oc3ccccc3C(=O)NCc3ccccc3)C2)c1,?,32µM*,i,-25%
COc1ccc(-c2ccc(C(=O)N3CCN(Cc4ccccc4)CC3)cc2)nn1,-30%,?,nt,nt
NC1CCN(C(=O)C2CCCN(c3nc(-c4ccccc4)nc4c3CCC4)C2)CC1 (stereo not given),28µM*,?,i,8%
CCCNC(=O)[C@@H]1Cc2cn(Cc3ccncc3)c3cccc(c23)[C@H](CC(C)C)N1,25µM*,32µM*,i,?
CCN1CCCC12Cc1ccccc1CN([S+](C)(=O)[O-])C2 (stereo not given),-9%,-25%,nt,nt
COc1ccc(OCC2(C)COc3ccc(C(=O)N(C)C)cc3N2)cc1 (stereo not given),-30%[138 µM],?,i,?
COc1ccccc1Nc1ccnc(N2CCC(N[S+](=O)([O-])c3ccccc3)CC2)n1,32µM*,32µM*,nt,nt
